Test results taken from PMC13494018.

B1: design_610_f34cc193-997c-4684-af32-2a8002718429_938_dldesign_0_cycle1_af2pred (protein)
chain: SPQAELDAFLGETLETSREISAILEKNRDKVPEEVRNKISDLLNKALSYASKAALGVDPEGAAKAKKYLEEAKKLTEEAVKLA
B2: design_610_f34cc193-997c-4684-af32-2a8002718429_2117_dldesign_0_cycle1_af2pred (protein)
chain: AAAAETASKAGEATIEALKAGAEAARLAEELGLDPAPYHQKAAQAIAALQAGEGSLETVTALKEELEKAAKELKEKV
B3: design_610_f34cc193-997c-4684-af32-2a8002718429_1837_dldesign_0_cycle1_af2pred (protein)
chain: NQVAAIAAANQALGERAYAEGLALYAADPEANREAARAAFVRAYAYFNAAAGAAIVLGDAAAAAAAQAKAEEAKAHAEALKA
B4: design_610_f34cc193-997c-4684-af32-2a8002718429_1694_dldesign_0_cycle1_af2pred (protein)
chain: AAAAAELALRSAEALLRSARENAAAGTISPEGLRGAAEVIKDLARYAGELGGPEAAARAEELIAEADAVVA
B5: design_610_f34cc193-997c-4684-af32-2a8002718429_2230_dldesign_0_cycle1_af2pred (protein)
chain: SADQAEKQKLLAKFNEVSGEALELMEELTKAGDYETVQQVSRLLGQANGLAVAATDAATAKAALKVAEEALKLAKEALKKA
B6: design_610_f34cc193-997c-4684-af32-2a8002718429_328_dldesign_0_cycle1_af2pred (protein)
chain: MEAAKAAVEAARAEADALLAAAEASPDPGEATALAVDALRTVSAARREIEATYGPEAGALADAVLAEVRARVAALNRRLIA
B7: design_610_f34cc193-997c-4684-af32-2a8002718429_895_dldesign_0_cycle1_af2pred (protein)
chain: SSAEALARRTAEAMVRLAERRIREAAEEGLEKARETAEKWARFAEEALPPEVGAETAKRIREAAERIVRRKEEE
B8: design_611_394c5ea9-a0d3-47c4-9d48-89ba6a28fdd0_498_dldesign_0_cycle1_af2pred (protein)
chain: AAAATLAQVKELIAQAKADPANAAALLSQAIRLAVTTAIAAAAAGDTAAAVALSQAAIEAMKALDEVSKAA
B9: design_610_f34cc193-997c-4684-af32-2a8002718429_291_dldesign_0_cycle1_af2pred (protein)
chain: AEERAKELAEELKELLAKAVADPSKAGEYLGRALELLAELQALAAEHPEVAPYAEEAHRALGAGNKALLAAIAA
B10: design_610_f34cc193-997c-4684-af32-2a8002718429_954_dldesign_0_cycle1_af2pred (protein)
chain: MEEAKEKAEEAKKEAKEAIEKLRKVAEKAKAHPDGAEIQRRVDIAVAAVKGLLKNAEASPNPEDSLKIYEVAKELAEAERERVEAILK
B11: design_611_394c5ea9-a0d3-47c4-9d48-89ba6a28fdd0_317_dldesign_0_cycle1_af2pred (protein)
chain: AEAIQKANDALQEALDYLKEMSEIAKTEKLQEAVKQIQEKVGKAAQYAIDAVKNPEKAAEYAKKAKEEAEKAKEIYEKAKKES
B12: design_610_f34cc193-997c-4684-af32-2a8002718429_1045_dldesign_0_cycle1_af2pred (protein)
chain: MTPGELGELALEALRLAAEAARLAAEDPRFAPAAAAFRAAFIEIARGGDPEEALRLYEEGLRLYEAALAAWRAA
B13: design_610_f34cc193-997c-4684-af32-2a8002718429_1172_dldesign_0_cycle1_af2pred (protein)
chain: LTEEEAKKLLADAKQLLELAEAALADPRFARTAITAADQAAALAKEAAKHPKVAAEAKALAARAEEVRKAAEEAAA
B14: design_610_f34cc193-997c-4684-af32-2a8002718429_1156_dldesign_0_cycle1_af2pred (protein)
chain: NPLVKQAEKNYKKAKEMAELGLASTDPLAIRSYAAFGDSLYNNAAELLKKAGKEEEAKKVEAEGEEKKAALLAKAKAAA
B15: design_611_394c5ea9-a0d3-47c4-9d48-89ba6a28fdd0_264_dldesign_0_cycle1_af2pred (protein)
chain: AADEAAKKAIKQLKASVEAAARNARALAGSPDAPRAVKALKELAKVAAEGALGIAKATKDPEVAKEAKKAAEEIKKIAEETAKEIEA
B16: design_610_f34cc193-997c-4684-af32-2a8002718429_1550_dldesign_0_cycle1_af2pred (protein)
chain: SAAIQEQTAKDWAAVLEAAAARSTEAGIRLARAVAEVFRDDPELAEATAAALTNAEVAAALRAALEEARAAAA
B17: design_610_f34cc193-997c-4684-af32-2a8002718429_824_dldesign_0_cycle1_af2pred (protein)
chain: DALVAEARRLLQEAARLLGTGSAAYIAGDKAAAVAAFKEAIGLAKKALELAKAAGDEALAASAQGLIELAEGLLAAAEA
B18: design_610_f34cc193-997c-4684-af32-2a8002718429_1476_dldesign_0_cycle1_af2pred (protein)
chain: ARAAAIAEEAVRFANAASARALAAAVKTTPEANAQITALVVQLLEEADRARKATDPAEAEAHFEAARALAAEAEAIAAAALA
B19: design_610_f34cc193-997c-4684-af32-2a8002718429_868_dldesign_0_cycle1_af2pred (protein)
chain: DALAKAQKQAKATAEEAKKKAEEAKAAGNSAAAQMYENGAKVAEEGAKGDLKTVKAAIERGKTLIKAGDAIAAA
B20: design_610_f34cc193-997c-4684-af32-2a8002718429_532_dldesign_0_cycle1_af2pred (protein)
chain: MPQAEQAAQAAAKSGESLMKLAESIWSSTPEYRKAHKESILGALEVARDLYEYAAKQGGEEYKKKAEEAKAKYKEVKETL
B21: design_610_f34cc193-997c-4684-af32-2a8002718429_2308_dldesign_0_cycle1_af2pred (protein)
chain: AAAAEAAAARLAAAKAALAAAQAKGAELAAQSPGAGIGYVWAAAVRLGETLGPEAAALAAQARAAAAAQNRALLAQSAA
B22: design_610_f34cc193-997c-4684-af32-2a8002718429_1191_dldesign_0_cycle1_af2pred (protein)
chain: AEATGQAYADILVQSARSLAAAGASPEDVVQAMDSIAQAAIDELGEEGKKYAAKGAEKAAEEVKKLNPEAAKAVAKRAEELKKQA
B23: design_610_f34cc193-997c-4684-af32-2a8002718429_2398_dldesign_0_cycle1_af2pred (protein)
chain: AAAEIARRTVEAGVRQAFAASPEEAERLAENLAKIVEGLAGPEVGERVREIVREGLRLAEKFPEYREEIAEETAERAAELVYEALS
B24: design_610_f34cc193-997c-4684-af32-2a8002718429_1816_dldesign_0_cycle1_af2pred (protein)
chain: AEAEALAAQARAHAHKALQEVSLGGDQAEADAHLAKAEEYAAQAKALDPEIGAQTQKIIDQYKALMAQAR
B25: design_610_f34cc193-997c-4684-af32-2a8002718429_692_dldesign_0_cycle1_af2pred (protein)
chain: SAARAAAAAAVHAKVYAVLEKQAEEALKKAAEVAKKLGDEKFYKEAKKEAEEAKKLAKESPGEGLKAITELKQKVKEAAKKAEA
B26: design_610_f34cc193-997c-4684-af32-2a8002718429_489_dldesign_0_cycle1_af2pred (protein)
chain: EKEKKIKELLEKGLEKMKKAAELTGDPGMQTYLKMAENNVKTNSPKDAAKINAELAKIAAGHAASLDPEAAKLVEEAYKLFKEAAKL
B27: design_610_f34cc193-997c-4684-af32-2a8002718429_285_dldesign_0_cycle1_af2pred (protein)
chain: LAAEVAAAEAAAAAAAAAAKALGATATAAALRAMAEDAARSTPEEAAAARDFAEAMLTVLTARLAAAKAAAA
B28: design_610_f34cc193-997c-4684-af32-2a8002718429_136_dldesign_0_cycle1_af2pred (protein)
chain: SLNGTAGAGIVELLKALAEAQKWKALDPEFFGAAAKEIAAETAAAAQAAVAGDYEAAIAEVKAGKAVAEKAKKHAAEIA
B29: design_611_394c5ea9-a0d3-47c4-9d48-89ba6a28fdd0_577_dldesign_0_cycle1_af2pred (protein)
chain: VAAQLAAAQAKVDDVTAKVAEAKAAAKADPAEGVKIANATIGAAIDAMKAAKTYPPEVAAAAIAALSAQLAEASKIAISAQAKLDA
B30: design_610_f34cc193-997c-4684-af32-2a8002718429_743_dldesign_0_cycle1_af2pred (protein)
chain: EEEEKKKKAKEYVEKAKKLAEQAAKSTVEQAHQYLGQAVELAAKVHELGVLPEEANKVLAQASANALALA
B31: design_610_f34cc193-997c-4684-af32-2a8002718429_1271_dldesign_0_cycle1_af2pred (protein)
chain: SGRVRQAQRLVEMAEELVETGEKEEAEKGKQLADAARALAEEALRRGDDPEAAKEVLERAKEVEKRAEEAIKA
B32: design_610_f34cc193-997c-4684-af32-2a8002718429_742_dldesign_0_cycle1_af2pred (protein)
chain: MERAEKLIEKVKEIASLPKSKEEEQEELALKVAEEAAKLTPEEQQKVIQAMLEYAEKSGSTALLRGANRIFAA
B33: design_610_f34cc193-997c-4684-af32-2a8002718429_1084_dldesign_0_cycle1_af2pred (protein)
chain: SAAQQAKQKALELFEQAAKLAAKYDPKAAEKFNKAKEALQAGDLGGALKYATEGVNILAKNASQEAADEVRAIATQGLISYAQAQILA
B34: design_610_f34cc193-997c-4684-af32-2a8002718429_921_dldesign_0_cycle1_af2pred (protein)
chain: AEAVAVAAMLGLLRNAADHPESAEKLAEIARDMALATGVPAEKVKEVFEEGARYAREKGNEEAAKIIEEKGEEAVKAAKAA
B35: design_610_f34cc193-997c-4684-af32-2a8002718429_2276_dldesign_0_cycle1_af2pred (protein)
chain: AAAAAAAAAEAAARAARAKEVGQKTLDAVAARAKELGARSPALGEAEQLRLKSTAAVLAGDEAAAKAYAAQAGAILAAA
B36: design_610_f34cc193-997c-4684-af32-2a8002718429_661_dldesign_0_cycle1_af2pred (protein)
chain: AKAQAEAQLAQGQKLLEQAKKNLASGKNAVAALSNARGAYVLFQGAAYIAAKTDPELAKKAKEAAKQAEELAKQAQAAIAAA
B37: design_611_394c5ea9-a0d3-47c4-9d48-89ba6a28fdd0_579_dldesign_0_cycle1_af2pred (protein)
chain: DAAAQSKALQAQVAQAQALVEQARAAAADPARARALALQAFRQAQAVNRQAIALGDTATAAAAGEVMVAAARVLAA
B38: design_611_394c5ea9-a0d3-47c4-9d48-89ba6a28fdd0_592_dldesign_0_cycle1_af2pred (protein)
chain: DALKLIEAAAKLAKKIGLEEAAKLAEEAAKLLATGDPEAAGQGVLLLSKAYALAAADPKAAEAAALLRAALAAAAKEAIALARAAR

Target: CD276, Q5ZPR3
Sequence (Q5ZPR3 whole entry): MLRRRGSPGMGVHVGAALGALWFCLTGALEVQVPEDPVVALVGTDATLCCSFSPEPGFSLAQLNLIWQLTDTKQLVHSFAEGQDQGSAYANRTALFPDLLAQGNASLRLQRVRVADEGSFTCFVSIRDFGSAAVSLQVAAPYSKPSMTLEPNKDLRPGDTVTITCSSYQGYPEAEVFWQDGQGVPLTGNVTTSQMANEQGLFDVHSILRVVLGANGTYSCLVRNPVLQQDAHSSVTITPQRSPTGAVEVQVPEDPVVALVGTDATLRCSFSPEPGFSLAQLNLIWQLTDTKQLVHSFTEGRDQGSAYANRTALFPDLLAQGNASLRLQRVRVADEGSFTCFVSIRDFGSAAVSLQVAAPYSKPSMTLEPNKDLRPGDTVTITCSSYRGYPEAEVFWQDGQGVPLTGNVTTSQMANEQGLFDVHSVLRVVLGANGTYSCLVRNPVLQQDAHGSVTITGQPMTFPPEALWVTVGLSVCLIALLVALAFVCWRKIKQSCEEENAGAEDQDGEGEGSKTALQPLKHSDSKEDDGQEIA

Binding in a display sort, inactive:
B1 not found
B2 not found
B3 not found
B4 not found
B5 not found
B6 not found
B7 not found
B8 not found
B9 not found
B10 not found
B11 not found
B12 not found
B13 not found
B14 not found
B15 not found
B16 not found
B17 not found
B18 not found
B19 not found
B20 not found
B21 not found
B22 not found
B23 not found
B24 not found
B25 not found
B26 not found
B27 not found
B28 not found
B29 not found
B30 not found
B31 not found
B32 not found
B33 not found
B34 not found
B35 not found
B36 not found
B37 not found
B38 not found
